Usually Inhibition stands for the relative decrease from the control value, in per cent.

Potency and affinity values are given separately.

These results are taken from ChEMBL document CHEMBL4513141, “CO-ADD screening of NIH (USA) - Clinical Collection” (2021).

One assay relates to Staphylococcus aureus. Particulars: Concentration 20 uM; ASSAY_TEST Inhibition of Bacterial Growth; detection method Absorption (OD600); MEDIA CAMHB; plate type 384well; NBS; CORNING #3640; time 18 hr.
The test system of the next assay is Escherichia coli. The note with it: Concentration 20 uM; ASSAY_TEST Inhibition of Bacterial Growth; detection method Absorption (OD600); MEDIA CAMHB; plate type 384well; NBS; CORNING #3640; time 18 hr.

In the case of `CNC(=O)Oc1ccc2c(c1)[C@]1(C)CCN(C)C1N2C.CNC(=O)Oc1ccc2c(c1)[C@]1(C)CCN(C)C1N2C.O=S(=O)(O)O` (some centres not stated), the Inhibition with Staphylococcus aureus is on record as 12.91%; in the assay on Escherichia coli, -3.79%.

As to `CN(C)C(=O)C(CCN1CCC(O)(c2ccc(Cl)cc2)CC1)(c1ccccc1)c1ccccc1.Cl` [LOPERAMIDE HYDROCHLORIDE], the Inhibition in the assay with Staphylococcus aureus stood at 6.46%; in the assay on Escherichia coli it was 2.77%.

For the molecule `CC(C)NCC(O)COc1cccc2[nH]ccc12` (configuration not stated) [PINDOLOL], the figures for the Inhibition in the assay with Staphylococcus aureus and with Escherichia coli were 7.44% and 5.35%, respectively.

As to `CN1CCN(C2=Nc3cc(Cl)ccc3Nc3ccccc32)CC1` [CLOZAPINE], the Inhibition is listed as -2.25% with Staphylococcus aureus and -7.08% with Escherichia coli.

`Cc1c(OCC(F)(F)F)ccnc1C[S+]([O-])c1nc2ccccc2[nH]1` (configuration not stated) [LANSOPRAZOLE]: the Inhibition in the assay on Staphylococcus aureus is given as 16.66%; in the assay on Escherichia coli, -0.87%.

As to `COC(=O)C[C@](O)(CCCC(C)(C)O)C(=O)O[C@@H]1C(OC)=C[C@]23CCCN2CCc2cc4c(cc2[C@H]13)OCO4` [OMACETAXINE MEPESUCCINATE], the values for the Inhibition in the assay on Staphylococcus aureus and in the assay with Escherichia coli were 10.39% and 7.87%, respectively.

Consider `O.O=P1(N(CCCl)CCCl)NCCCO1` (configuration not stated) [CYCLOPHOSPHAMIDE], for which the values for the Inhibition in the assay with Staphylococcus aureus and in the assay with Escherichia coli were 2.64% and 1.99%, respectively.

With `CNS(=O)(=O)Cc1ccc2[nH]cc(CCN(C)C)c2c1.O=C(O)CCC(=O)O` [SUMATRIPTAN SUCCINATE], the Inhibition is 12.49% in the assay on Staphylococcus aureus and 0.9% in the assay with Escherichia coli.

Regarding `CS(=O)(=O)O.O=C(O[C@@H]1C[C@@H]2C[C@H]3C[C@H](C1)N2CC3=O)c1c[nH]c2ccccc12`, the Inhibition with Staphylococcus aureus is 5.34%; in the assay on Escherichia coli it was 6.66%.

Turning to `C[C@]12CCC(=O)C[C@@H]1CC[C@@H]1[C@@H]2CC[C@@]2(C)[C@H]1CC[C@]2(C)O` [MESTANOLONE], the results for the Inhibition in the assay on Staphylococcus aureus and in the assay on Escherichia coli were -23.2% and 5.51%, respectively.

For `O=C(O)C(Cl)Cl` [DICHLOROACETIC ACID], the Inhibition in the assay with Staphylococcus aureus came out at 11.87%; in the assay on Escherichia coli, 3.62%.

On to `CC(=O)[C@H]1CC[C@H]2[C@@H]3CCC4=CC(=O)CC[C@]4(C)[C@H]3CC[C@]12C` [PROGESTERONE], for which the Inhibition is listed as 12.63% with Staphylococcus aureus and 3.02% in the assay on Escherichia coli.

As to `CCCCCNC(=N)N/N=C/c1c[nH]c2ccc(OC)cc12.O=C(O)/C=C\C(=O)O` [TEGASEROD MALEATE], the Inhibition in the assay on Staphylococcus aureus was 22.85%; in the assay with Escherichia coli, -0.84%.

With `CCOC(=O)C1(c2ccccc2)CCN(CCC(C#N)(c2ccccc2)c2ccccc2)CC1.Cl` [DIPHENOXYLATE HYDROCHLORIDE], the Inhibition in the assay on Staphylococcus aureus is 14.18%; in the assay on Escherichia coli, -7.43%.

With `NC(=O)OCCCc1ccccc1` [PHENPROBAMATE], the Inhibition with Staphylococcus aureus is recorded as 11.43%; in the assay with Escherichia coli, 2.85%.

In the case of `C[N+]1(C)CCN(c2ccccc2)CC1.[I-]` [DIMETHYLPHENYLPIPERAZINIUM IODIDE], the results for the Inhibition in the assay with Staphylococcus aureus and with Escherichia coli were 11.69% and 3.59%, respectively.

`C[C@]12CC[C@H](O)CC1=CC[C@@H]1[C@@H]2CC[C@@]2(C)[C@H]1CC[C@]2(C)O` [METHANDRIOL]: the Inhibition with Staphylococcus aureus is recorded as 0.46%; with Escherichia coli, 5.99%.

Take `Cc1cc(NS(=O)(=O)c2ccc(N)cc2)no1` [SULFAMETHOXAZOLE]: the Inhibition in the assay on Staphylococcus aureus is on record as -14.52%; with Escherichia coli, 28.59%.

Take `CC(C)C(=O)Nc1ccc([N+](=O)[O-])c(C(F)(F)F)c1` [FLUTAMIDE]: the Inhibition in the assay on Staphylococcus aureus turned out to be 10.52%; in the assay with Escherichia coli, 4.1%.

On to `CN1C(=O)CN=C(c2ccccc2)c2cc(Cl)ccc21` [DIAZEPAM], for which the Inhibition with Staphylococcus aureus was determined as 9.71%; in the assay with Escherichia coli, 3.05%.

As to `Cl.c1ccc2c(CC3=NCCN3)cccc2c1` [NAPHAZOLINE HYDROCHLORIDE], the Inhibition with Staphylococcus aureus amounted to 21.19%; in the assay with Escherichia coli, 2.28%.

In the case of `CCOC(=O)c1cncn1[C@H](C)c1ccccc1` [ETOMIDATE], the Inhibition stood at 11.17% in the assay on Staphylococcus aureus and 2.26% in the assay with Escherichia coli.

For the molecule `COC(=O)C1=C(C)NC(C)=C(C(=O)OC)C1c1ccccc1[N+](=O)[O-]` [NIFEDIPINE], the values for the Inhibition in the assay on Staphylococcus aureus and in the assay on Escherichia coli were 16.67% and 3.8%, respectively.

On to `C[C@]12CC[C@H]3[C@@H](CCC4=CC(=O)CC[C@@H]43)[C@@H]1CC[C@@H]2O` [NANDROLONE], for which the Inhibition is -0.13% with Staphylococcus aureus and 1.44% in the assay on Escherichia coli.

On to `O=C1CN=C(c2ccccc2)c2cc([N+](=O)[O-])ccc2N1` [NITRAZEPAM], for which the results for the Inhibition with Staphylococcus aureus and with Escherichia coli were 7.65% and 5.89%, respectively.

Consider `NC1=NC(=O)C(c2ccccc2)O1` (configuration not stated) [PEMOLINE], for which the Inhibition in the assay with Staphylococcus aureus came out at 13.44%; with Escherichia coli, 0.76%.

As for `Cl.Oc1ccc2c3c1OC1C(O)CC[C@@]4(O)[C@@H](C2)N(CC2CCC2)CC[C@]314` (some centres not stated), the Inhibition in the assay with Staphylococcus aureus is 18.7%; in the assay with Escherichia coli it was -2.31%.

With `Brc1c(NC2=NCCN2)ccc2nccnc12` [BRIMONIDINE], the figures for the Inhibition in the assay on Staphylococcus aureus and in the assay with Escherichia coli were 7.02% and -2.73%, respectively.

In the case of `COCCCOc1ccnc(C[S+]([O-])c2nc3ccccc3[nH]2)c1C` (configuration not stated) [RABEPRAZOLE], the Inhibition with Staphylococcus aureus is 10.37%; in the assay on Escherichia coli it was 7.16%.

With `CN(C)CCC=C1c2ccccc2CCc2ccccc21.Cl` [AMITRIPTYLINE HYDROCHLORIDE], the Inhibition is given as 5.1% with Staphylococcus aureus and 1.2% in the assay with Escherichia coli.

Regarding `N=C(NCc1ccc(Cl)cc1)SCCCc1c[nH]cn1` [CLOBENPROPIT], the figures for the Inhibition in the assay with Staphylococcus aureus and in the assay with Escherichia coli were -4.61% and -3.53%, respectively.

As to `CCC1(c2ccc(N)cc2)CCC(=O)NC1=O` (configuration not stated) [AMINOGLUTETHIMIDE], the Inhibition in the assay with Staphylococcus aureus is listed as -4.21%; in the assay on Escherichia coli, 2.02%.

Turning to `C[C@]12CCC(=O)C=C1CC[C@@H]1[C@@H]2CC[C@@]2(C)[C@H]1CC[C@]2(C)O` [METHYLTESTOSTERONE], the values for the Inhibition in the assay with Staphylococcus aureus and with Escherichia coli were 7.28% and 3.56%, respectively.

On to `CCCN1C[C@H](CSC)C[C@@H]2c3cccc4[nH]cc(c34)C[C@H]21.CS(=O)(=O)O` [PERGOLIDE MESYLATE], for which the Inhibition in the assay on Staphylococcus aureus came to 12.62%; in the assay with Escherichia coli it was 4.25%.

As to `NCCc1ccccn1`, the Inhibition is reported as 1.79% with Staphylococcus aureus and 8.78% with Escherichia coli.

On to `Nc1nc2ccc(Cl)cc2c2nc(-c3ccco3)nn12` [CGS-15943], for which the results for the Inhibition in the assay with Staphylococcus aureus and in the assay with Escherichia coli were 11.02% and 5.2%, respectively.

In the case of `C#CCN(C)[C@H](C)Cc1ccccc1.Cl` [SELEGILINE HYDROCHLORIDE], the results for the Inhibition in the assay with Staphylococcus aureus and in the assay with Escherichia coli were -22.3% and 3.38%, respectively.

Take `C[C@]12Cc3c[nH]nc3C[C@@H]1CC[C@@H]1[C@@H]2CC[C@@]2(C)[C@H]1CC[C@]2(C)O` [STANOZOLOL]: the Inhibition in the assay on Staphylococcus aureus is given as -5.12%; with Escherichia coli, 3.01%.

Consider `CC(C)[C@]12O[C@H]1[C@@H]1O[C@]13[C@]1(O[C@H]1C[C@H]1C4=C(CC[C@@]13C)C(=O)OC4)[C@@H]2O` [TRIPTOLIDE], for which the figures for the Inhibition with Staphylococcus aureus and in the assay on Escherichia coli were 14.16% and -9.75%, respectively.

Turning to `COc1cc(N)c(Cl)cc1C(=O)NC1CN2CCC1CC2.Cl.O` (configuration not stated) [ZACOPRIDE HYDROCHLORIDE], the Inhibition in the assay on Staphylococcus aureus was -3.02%; in the assay on Escherichia coli, 7.58%.

Regarding `Cc1c(O)c(=O)ccn1C` [DEFERIPRONE], the values for the Inhibition with Staphylococcus aureus and with Escherichia coli were 9.56% and -6.38%, respectively.
